Among the data in PubChem BioAssay AID485358 (National Center for Advancing Translational Sciences (NCATS), 2010) are activation values, retold here.

“And” between values parts separate entries of the source, which are not always exact repeats. Equal entries are not always repeated. Screen size: about 340,000 compounds; about 1,800 (0.53%) were called active. What follows is part of a selection rich in actives, with near analogues and random picks from the rest. A number with no mark means an inactive call.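 The calls were made as follows: active = activation over 3 SD above normal in the single-dose calcium agonist read (cut at about 30% in these data); inactive = the rest.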

Sequence of D(2) dopamine receptor (Homo sapiens) (P14416 whole entry, looked up): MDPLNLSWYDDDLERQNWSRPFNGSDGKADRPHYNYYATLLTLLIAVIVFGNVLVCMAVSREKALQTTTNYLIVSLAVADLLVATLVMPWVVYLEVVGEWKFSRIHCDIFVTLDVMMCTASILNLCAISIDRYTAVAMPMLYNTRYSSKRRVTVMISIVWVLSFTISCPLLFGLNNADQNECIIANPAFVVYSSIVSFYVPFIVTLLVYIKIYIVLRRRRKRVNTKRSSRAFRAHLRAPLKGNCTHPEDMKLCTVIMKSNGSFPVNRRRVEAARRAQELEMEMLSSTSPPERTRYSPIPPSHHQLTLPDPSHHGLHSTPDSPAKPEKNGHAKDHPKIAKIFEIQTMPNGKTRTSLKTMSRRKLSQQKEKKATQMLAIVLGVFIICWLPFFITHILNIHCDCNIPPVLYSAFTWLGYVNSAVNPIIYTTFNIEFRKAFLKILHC

The experiment has as its target D(2) dopamine receptor (Homo sapiens) (UniProt P14416). Description: HTS Assay for Allosteric Agonists of the Human D2 Dopamine Receptor: Primary Screen for Agonists. Also: 0% is about no effect. To be noted: HEK293 T-REx D2 cells, calcium flux agonist mode; at 2 µM; hits give high values. In short, it runs like this:
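Agonism is scored from calcium flux in a force-coupled, inducible HEK293 cell line expressing D2, read kinetically for 180 s after compound addition against dopamine controls.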
Consider `Cc1onc(C(=O)NN)c1-c1csc(COc2ccccc2)n1`, for which the activation was -1.45%.

For the compound `CCOc1ccc(CNC(=O)c2cccc(Nc3nc4ccccc4n4nnnc34)c2)cc1OC`, the activation was 0.495%. Turning to `Clc1ccc(CN2CCCCCC2)cc1Cl`, the activation is 0.701%.

Turning to `COC(=O)c1ccc(NC(=O)c2cnn(-c3ccc(Cl)cc3)c2C2CCN(C(=O)OC(C)(C)C)CC2)cc1`, the activation is -0.0655%. Consider `N#C/C(=C/c1ccc(N2CCCCC2)o1)C(=O)NCCc1c[nH]c2ccccc12`, for which the activation was 38.7% (active). As to `Cc1ccc(CNC(=O)c2cccc3c2C(=O)c2ccc(N4CCC(C)CC4)cc2S3(=O)=O)cc1`, the activation is 32% (active). As for `Cc1cc(C)c(/C=C2\C(=O)Nc3ccccc32)[nH]1`, the activation is 39.4% (active). `COc1cccc(NC(=O)c2ccc3nc(CCc4ccccc4)oc3c2)c1`: the activation was 0.0569%. As for `O=C(NCc1ccc(Cl)cc1)c1ccc2c(c1)nnn2C1CCCC1`, the activation was -0.221%. Take `Cc1csc2nc(COC(=O)c3ccccc3NC(=O)c3ccccc3Cl)cc(=O)n12`: the activation was 0.344%. Consider `CC1(c2ccc(Cl)cc2)NC(=O)N(CC(=O)c2ccc3c(c2)OCO3)C1=O` (configuration not stated), for which the activation is 6.26%.

For the compound `Cc1ccc2c(=O)oc(N(C)C)nc2c1`, the activation is -0.369%. As to `CCOC(=O)N1CCN(CCC(=O)Nc2ccccc2)CC1`, the activation was 0.607%. For the compound `COc1ccc(-c2cn3nc(N4CCC(C(=O)Nc5cccc(C)c5C)CC4)sc3n2)cc1`, the activation is 1.52%. On to `COc1ccccc1-c1cc2nc(C)c(CCC(=O)O)c(C)n2n1`, for which the activation was 0.732%. Regarding `Cn1c(C(=O)NCCCN2CCN(c3cccc(Cl)c3)CC2)cc2c(=O)n(C)c3ccccc3c21`, the activation is 60.1% (active). With `CCc1cccc(CC)c1NC(=O)Cn1c(=O)c(-c2cc(C)ccc2NC(C)=O)nc2ccccc21`, the activation is 0.924%. The value for `Cc1ccccc1Nc1nc(N)nc(CSc2ccccc2)n1` was 0.151%; that for `COc1cc(OC)cc(C(=O)N[C@H](C(=O)Nc2nc3ccccc3[nH]2)C(C)C)c1` was 0.237%; that for `O=C(NCCCN1CCN(c2ccccc2F)CC1)C1CCC(=O)N1C1CCCCC1` (configuration not stated) was 68.8% (active). For `O=[N+]([O-])c1ccc(C=Nc2ccc(Cl)cc2Cl)s1`, the activation was 33.6% (active).

As to `COC(=O)CN1C(=S)N(c2ccccc2)C(=O)C1CC(=O)Nc1ccc(Cl)cc1` (configuration not stated), the activation is -0.464%. In the case of `Cc1nn(C)cc1N1C(=O)c2cccc3c(N)ccc(c23)C1=O`, the activation was 74% (active).

As for `COc1ccc(CCC(=O)NCc2ccc3c(c2)CCN3C(=O)c2ccc(F)cc2)cc1`, the activation is 1.61%. The value for `Cc1csc2nc(COc3ccc(NC(=O)COc4ccccc4)cc3)cc(=O)n12` was -0.592%; that for `O=C(CSc1nc2c(c(=O)[nH]1)CN(Cc1ccc3c(c1)OCO3)CC2)Nc1cc(F)ccc1F` was 0.843%. For `Cc1ccccc1OCC(O)CN1CCN(c2ccccn2)CC1` (configuration not stated), the activation is 64.7% (active). As for `O=C(C1CCN(Cc2ccc(Cl)cc2)CC1)N1CCN(Cc2ccc3c(c2)OCO3)CC1`, the activation was 0.973%.

Take `O=C(Nc1ccccc1C(=O)N1CCCCC1)c1ccco1`: the activation is -0.0145%. As for `COc1ccc(-c2nc3scc(CCNS(=O)(=O)c4cc(F)ccc4OC)n3n2)cc1OC`, the figure is -1.74%; as for `CC(C)c1csc(CN2CCC(CO)(Cc3ccccc3)CC2)n1`, 0.222%; as for `CCN1CCN(c2ncc3c(n2)CC(c2ccccc2O)CC3=O)CC1` (configuration not stated), -0.199%.

Regarding `Cc1nc2ccc(S(=O)(=O)NC(C(=O)NCc3ccccc3Cl)C(C)C)cc2s1` (configuration not stated), the activation is -0.364%. As for `O=C(Nc1cccc2ccccc12)N1CCN(Cc2ccc3c(c2)OCO3)CC1`, the activation is 5.88%. The value for `COc1cccc(C(=O)NCc2ccc3c(c2)CCN3C(=O)c2ccncc2)c1` was -0.0874%; that for `COc1cccc(-c2ccc3c(c2)S(=O)(=O)c2cccc(C(=O)O)c2C3=O)c1OC` was 1.73%; that for `COc1ccccc1CNc1ccc(-c2nc(-c3ccccc3C)no2)cc1[N+](=O)[O-]` was 2.39%.

As for `COc1ccc(C(=O)N[C@H](C(=O)NCc2ccccc2)C(C)C)cc1`, the activation was -0.577%.

As to `Cc1c(Cl)cccc1NC(=O)CCC(=O)N/N=C/c1ccco1`, the activation is 0.478%. For the compound `CCCCCCc1cc2cc(-c3nnc(-c4ccccc4)o3)c(=O)oc2cc1O`, the activation was 32.4% (active).

For the compound `CO/N=C/c1cn(-c2ccc(Cl)cc2)nn1`, the activation was 33.3% (active).

On to `CCc1cc2c(cc3c(=O)n(CC(=O)NCCc4ccc(OC)c(OC)c4)ncn32)s1`, for which the activation is -0.234%. As for `CCOc1ccc(N(CC)C(=O)c2noc3c2COc2ccc(C)cc2-3)cc1`, the figure is 0.123%; as for `CSc1cccc(NC(=O)CN2C(=O)CCc3cc(S(=O)(=O)N4CCCCC4)ccc32)c1`, 1.49%; as for `COc1ccc(C2=NC3(CCCCC3)N(CC(=O)Nc3ccc(C(C)C)cc3)C2=O)cc1`, -0.0796%. Take `COc1cc(C(=O)NCC(c2ccc(Cl)cc2)N2CCOCC2)cc(OC)c1OC` (configuration not stated): the activation was -0.027%. As for `CCOC(=O)C(Cc1ccccc1)NC(=O)CCc1c(C)nc2c(c(C)nn2-c2ccc(C)c(C)c2)c1C` (configuration not stated), the figure is 3.29%. As for `O=c1cc(CN2CCN(c3cccc(Cl)c3)CC2)c2cc3c(cc2o1)CCCC3`, the activation was -0.276%.

As to `Cc1ccccc1NC(=O)Cn1c(=O)n(Cc2ccco2)c(=O)c2ccc(C(=O)NC3CCCC3)cc21`, the activation was 0.581%. The value for `O=C(c1ccc2ccccc2n1)N1CCN(c2ccccc2Cl)CC1` was 1.21%. Consider `O=C(CN1CCN(C/C=C/c2ccccc2)CC1)Nc1ccc(F)cc1F`, for which the activation was 0.754%. For `O=C(NCCCN1CCCCCC1)C1CC(=O)N(C2CCCC2)C1` (configuration not stated), the activation was 0.131%. Consider `Cc1cc(C)c2oc(C(=O)Nc3c(C(=O)Nc4ccccc4)oc4ccccc34)cc(=O)c2c1`, for which the activation is 0.443%. As to `O=C(c1ccc(Br)o1)N1CCN(CCOc2ccccc2)CC1`, the activation is 67.9% (active). For the compound `O=C(NCc1cccs1)C1CCN(S(=O)(=O)c2ccc(Cl)cc2)CC1`, the activation is 0.13%.

Regarding `O=C(CN1CCN(c2ccccn2)CC1)NCc1cccs1`, the activation is 18.2%. With `O=S(=O)(c1cccs1)N1CCN(CCOc2ccccc2)CC1`, the activation is 21.2%. Turning to `O=S(=O)(NCCc1nnc2ccc(SCc3ccc(Cl)cc3Cl)nn12)c1ccccc1`, the activation was 0.55%. For the compound `CC(CCc1ccccc1)NCC(O)c1cccc([N+](=O)[O-])c1` (configuration not stated), the activation is 59.5% (active).

As to `Cc1n[nH]c(C)c1S(=O)(=O)N1CCCC(C(=O)Nc2ccc(Br)cc2)C1` (configuration not stated), the activation was 0.576% and 0.392%.

On to `CCOC(=O)N1CCN(Cc2nc3cc(NC(C)=O)ccc3n2C)CC1`, for which the activation is 0.585%.

On to `COc1ccccc1-c1ccnc2[nH]n(-c3ccccc3)c(=O)c12`, for which the activation was -0.0633%. Take `COc1ccc(-c2nc3nc(C)cc(C)n3c2Nc2c(C)cccc2C)cc1`: the activation was 2.98%. On to `CCCCCc1c(C)nc(N2CCN(Cc3ccc4c(c3)OCO4)CC2)[nH]c1=O`, for which the activation is 0.0879%. On to `CC(CCc1ccccc1)NC(=O)c1cnc(Cl)c(Cl)c1` (configuration not stated), for which the activation was -0.256%. `CCc1ccc2oc(-c3ccc(C)c(NC(=O)/C=C/c4ccco4)c3)nc2c1`: the activation was 0.62%. As for `COc1cccc(CNC(=O)C2CCCN(c3ncnc4c3nc3n4CCCCC3)C2)c1` (configuration not stated), the activation is -0.0991%. On to `CC(C)c1ccc(C2CC(=O)N3CN(C4CCCCC4)CSC3=C2C#N)cc1` (configuration not stated), for which the activation is 0.111%. Consider `COc1ccc(CNC(=O)CS(=O)Cc2nc(-c3cccc(C)c3)oc2C)cc1` (configuration not stated), for which the activation is -0.737%. `CN1c2ccc(Cl)cc2-c2nc(SCC(=O)Nc3cc(F)ccc3F)ncc2S1(=O)=O`: the activation was 0.0638%. For the compound `C=CCNC(=O)/C=C/c1ccc(C(C)C)cc1`, the activation is 0.0403%. Turning to `CCCCNC(=O)CSc1nc2cc3c(cc2c(=O)n1CCCCCC(=O)NCc1ccc2c(c1)OCO2)OCO3`, the activation is 0.322%.

For the compound `O=C(CCN1CCN(c2ccccc2)CC1)NNC(=S)Nc1ccccc1`, the activation was 56.1% (active). For the compound `COc1ccc(-c2nn(CC(=O)Nc3ccccc3F)c3c2cnc2ccc(F)cc23)cc1`, the activation is 0.341%. As for `O=C(CSC1CC(=O)N(CCc2ccccc2)C1=O)Nc1ccc(Cl)cc1` (configuration not stated), the figure is 49.2% (active); as for `COc1ccc(CNC(=O)CSCc2nc(-c3ccccc3F)oc2C)cc1`, -0.228%; as for `CC1CCCCN1S(=O)(=O)c1ccc(F)c(C(=O)Nc2ccccc2C(F)(F)F)c1` (configuration not stated), 0.192%. Turning to `CCn1cc(C(=O)N2CCN(Cc3ccc4c(c3)OCO4)CC2)c2cc(OC)c(OC)cc2c1=O`, the activation is 51.1% (active). The value for `COCCNC(=O)c1ccc2c(c1)N=C(C)c1cc(C)ccc1S2` was 0.312%; that for `O=S(=O)(c1cc(Cl)ccc1Cl)N1CCN(Cc2ccco2)CC1` was -1.47%.

As to `O=C(c1ccco1)N1CCN(CCOc2ccccc2)CC1`, the activation was 74.5% (active). On to `CCOc1ccccc1C(=O)NC1(C(F)(F)F)NC(=O)N(CCc2ccc(OC)c(OC)c2)C1=O` (configuration not stated), for which the activation is -1.49%. For `COC(c1ccccc1)c1nnc(CCC(=O)N2CCN(CCOc3ccccc3)CC2)o1` (configuration not stated), the activation was 47% (active). As for `Cc1cccc(-n2c(=O)c3c(c4cc(C)ccc4n3C)n(CC(=O)Nc3ccccc3Cl)c2=O)c1`, the figure is 0.838%. As for `O=C(CN1CCN(c2ccccn2)CC1)Nc1ccc(Br)cc1`, the activation is 43.9% (active). As to `Oc1c(C(c2ccc(F)cc2)N2CCN(Cc3ccccc3)CC2)sc2nc(-c3ccco3)nn12` (configuration not stated), the activation is 0.375%.

As for `COc1ccccc1C(=O)Nc1c(C(=O)N(C)Cc2ccccc2)sc2nc(C)c(Cl)c(C)c12`, the activation is 0.563%.
